Experimental data as given in PubChem BioAssay (NCATS).
Records with an inconclusive call do not appear. Where a call stands in place of a potency, no number is given. The source made the active and inactive calls. Calls follow the shape of the dose curve; as a rule, active = well fitted cell-killing curve with a large enough effect; inconclusive = small, poorly fitted or top-dose-only effect, or effect the other way; inactive = no such curve, though single readings can be large or run the other way. Positions of bridges follow the written chain, without caps; N, C: chain ends. Non-standard residues stand in square brackets, D forms with d. Residues, ends and D or L forms follow the SMILES beside them. ξ: configuration not given here. *: point of attachment. Octanoyl(6-Me) = CCC(C)CCCCC(=O)*; ξThr(3R) = C[C@@H](O)C(N)C(=O)O; dDab = NCC[C@@H](N)C(=O)O; Dab = NCC[C@H](N)C(=O)O

test: Quantitative High-Throughput drug screen in 47 multiple myeloma cell lines against the NCATS MIPE library collection: KMS12PE_JCRB cell viability assay (AID 1918972); details: KMS12PE myeloma viability, CellTiter-Glo ATP, 48 h; series mostly up to 45.8 µM; also: nearly all actives have a fitted effect of over 30% in size
Procedure, shortened: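 Viability readout: CellTiter-Glo luminescence following 5 min room-temperature incubation with reagent. Prior exposure: 48 h, 37C, humidified 5% CO2, 500 cells per well.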
Potency is read from the fitted curve at half-maximal effect.

Row | SMILES | Potency
1 | CC[C@H]1OC(=O)[C@H](C)[C@@H](O[C@H]2C[C@@](C)(OC)[C@@H](O)[C@H](C)O2)[C@H](C)[C@@H](O[C@@H]2O[C@H](C)C[C@H](N(C)C)[C@@H]2O)[C@](C)(OC)C[C@@H](C)C(=O)[C@H](C)[C@@H](O)[C@]1(C)O | inactive
2 | O=C(c1ccc(F)cc1)N1CCC[C@H](c2nc(-c3ccc(F)cc3)no2)C1 | inactive
3 | Cn1cc(C=CC(=O)c2cccc(F)c2)cc1C=CC(=O)NO | 14.8 µM (active)
4 | O=C1NC(O)CCN1[C@@H]1O[C@H](CO)[C@H](O)[C@H]1O (stereo partly drawn) | inactive
5 | Nc1nc(N)c2nc(-c3cccc(O)c3)c(-c3cccc(O)c3)nc2n1 | 13.2 µM (active)
6 | N[C@H]1CN(c2c(F)cc3c(=O)c(C(=O)O)cn(C4C[C@@H]4F)c3c2Cl)CC12CC2 (stereo partly drawn) | inactive
7 | C=C(C)[C@@H]1CC[C@]2(C(=O)O)CC[C@]3(C)[C@H](CC[C@@H]4[C@@]5(C)CC[C@H](O)C(C)(C)[C@@H]5CC[C@]43C)[C@@H]12 | 0.0372 µM (active)
8 | C[C@H](O)[C@@H]1C(=O)N2C(C(=O)O)=C(S[C@@H]3CN[C@H](CNS(N)(=O)=O)C3)[C@@H](C)[C@@H]12 | inactive
9 | Cn1cnc2c(F)c(Nc3ccc(Br)cc3F)c(C(=O)NOCCO)cc21 | inactive
10 | CC[C@H]1OC(=O)[C@H](C)[C@@H](O[C@H]2C[C@@](C)(OC)[C@@H](O)[C@H](C)O2)[C@H](C)[C@@H](O[C@@H]2O[C@@H](C)C[C@H](N(C)C)[C@@H]2O)[C@](C)(O)C[C@@H](C)C(=O)[C@H](C)[C@@H](O)[C@]1(C)O | inactive
11 | C#Cc1cccc(Nc2ncnc3cc(OCCOC)c(OCCO)cc23)c1 | 1.48 µM (active)
12 | COC1=C(OC)C(=O)C(CC=C(C)CCC=C(C)CCC=C(C)CCC=C(C)CCC=C(C)CCC=C(C)CCC=C(C)CCC=C(C)CCC=C(C)CCC=C(C)C)=C(C)C1=O | inactive
13 | O=c1[nH]c(=O)n([C@H]2C[C@@H](O)[C@@H](CO)O2)cc1C=CBr | inactive
14 | C[C@@H]1[C@H](C)CC[C@]2(C(=O)O)CC[C@]3(C)C(=CC[C@@H]4[C@@]5(C)C[C@@H](O)[C@H](O)[C@@](C)(CO)[C@H]5CC[C@]43C)[C@@H]12 | inactive
15 | CC(Oc1ccc(O)cc1)(P(=O)(O)O)P(=O)(O)O | inactive
16 | CC(C)(C)c1nc2c3cc[nH]c(=O)c3c3cc(F)ccc3c2[nH]1 | inactive
17 | CC(=CC(=O)Nc1ccccc1C(=O)O)c1ccc2ccccc2c1 | 23.5 µM (active)
18 | O=C(Nc1ccc(Oc2ccnc3[nH]ccc23)c(F)c1)c1cccn(-c2ccc(F)cc2)c1=O | inactive
19 | CCOC(=O)C=C[C@H](C[C@@H]1CCNC1=O)NC(=O)[C@@H](CC(=O)[C@@H](NC(=O)c1cc(C)on1)C(C)C)Cc1ccc(F)cc1 | inactive
20 | CCC(C)CCCCC(=O)N[C@@H](CCN)C(=O)NC(C(=O)N[C@H](CCN)C(=O)N[C@@H]1CCNC(=O)C([C@@H](C)O)NC(=O)[C@@H](CCN)NC(=O)[C@@H](CCN)NC(=O)[C@@H](CC(C)C)NC(=O)[C@H](Cc2ccccc2)NC(=O)[C@H](CCN)NC1=O)[C@@H](C)O (stereo partly drawn) ({Octanoyl(6-Me)}-[Dab][ξThr(3R)][dDab][dDab][Dab]F[dL][dDab][dDab][ξThr(3R)]; lactam 4-C) | inactive
21 | COC(=O)C1C2CC3c4[nH]c5cc(OC)ccc5c4CCN3CC2CC(OC(=O)c2cc(OC)c(OC)c(OC)c2)C1OC (stereo not drawn) | 18.7 µM (active)
22 | Cn1c(Nc2ccc(C(F)(F)F)cc2)nc2cc(Oc3ccnc(-c4ncc(C(F)(F)F)[nH]4)c3)ccc21 | 5.26 µM (active)
23 | O=C(O)CCCCCC(=O)NN=C1CCCC1 | inactive
24 | C[C@H](CCC(=O)O)[C@H]1CCC2C3C[C@H](O)[C@@H]4C[C@H](O)CC[C@]4(C)C3CC[C@@]21C (stereo partly drawn) | inactive
25 | O=C1c2cccc(O)c2C(=O)c2c(O)cc(CO)cc21 | inactive
26 | CC(C)(O)CC[C@@H](O)[C@](C)(O)[C@H]1CC[C@@]2(O)C3=CC(=O)[C@@H]4C[C@@H](O)[C@@H](O)C[C@]4(C)[C@@H]3CC[C@]12C | inactive
27 | COC(=O)[C@@H]1[C@H]2C[C@@H]3c4[nH]c5ccccc5c4CCN3C[C@@H]2CC[C@@H]1O | inactive
28 | COc1cc(C(=O)NC2CCN(C)CC2)ccc1Nc1ncc2c(n1)N(C1CCCC1)CCC(=O)N2C(C)C | 13.2 µM (active)
